The list is not random: actives were taken first. Their share in the collection is about 4.1%.
DAX1 inh-1: DAX1 (NR0B1) inhibitors, primary screen, cell-based, HEK293, Gal4-DAX1, luciferase luminescence. inhibition, % at 6.75 µM. Nuclear receptor subfamily 0 group B member 1 (Homo sapiens), P51843. actives 0.99% (n = 340,000). HEK293 Gal4-DAX1 luciferase reporter;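 active = inhibition above the mean over all tested compounds plus 3 SD, cut at about 4.2% in these data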;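 also: inhibition shows as a rise in luminescence from relieved DAX1 repression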
PolyA inh: polyadenylation inhibitors in yeast reporter cells, primary screen, luminescence, S. cerevisiae; activity score, % at 12 µM; S. cerevisiae SKY197-pL101 polyadenylation reporter, beta-gal luminescence; efflux-impaired pdr1/pdr3 knockout yeast; score 100 = 6 SD above DMSO; actives 0.02% (n = 300,000); AID 1875, 2009;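 active = lowest replicate activity score at least 50, where 100 means six control SD above control mean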;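 also: yeast exposed to compound for 9 h at 30 °C; higher score means more reporter readthrough which indicates perturbed polyadenylation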
ssDAF12 agonist: S. stercoralis DAF-12 nuclear receptor activators, primary screen, cell-based, luminescence, HEK293, GRIP1 co-expression, lit1-tk-luc. Nuclear hormone receptor DAF-12 (Strongyloides stercoralis). HEK293 ssDAF-12/GRIP1 lit1-tk-luc reporter; % of 3 µM dafachronic acid response. activation, % at 6.8 µM. actives 1% (n = 370,000). AID 652126, 2013;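 active = activation above the mean over all tested compounds plus 3 SD, cut at about 0.9% in these data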
DAX1 inh-2: DAX1 (NR0B1) inhibitors on StAR promoter, primary screen, cell-based, luminescence, SF-1 (NR5A1), full-length DAX-1 | HEK293T StAR-luciferase reporter, SF-1/DAX-1 repression relief | inhibition, % at 6.8 µM | actives 1.1% (n = 370,000) | AID 652010, 2013;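 active = inhibition above the mean over all tested compounds plus 3 SD, cut at about 3.6% in these data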;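 also: higher inhibition means more luminescence from relief of DAX-1 repression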
hgDAF12 agonist: H. glycines DAF-12 receptor agonists, primary screen, cell-based, luminescence, HEK293, GAL4 fusion, UAS-luciferase | HEK293 GAL4-hgDAF12 UAS-luciferase reporter, agonist luminescence; normalized to butyrate control | activation, % at 6.8 µM | actives 1.8% (n = 370,000);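 active = activation above a cutoff set at the mean of all screened compounds plus 3 SD, cut at about 10% in these data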
hcDAF12 agonist: H. contortus DAF-12 nuclear receptor activators, primary screen, cell-based, luminescence, HEK293, lit1-tk-luc reporter; HEK293 hcDAF-12 lit1-tk-luc reporter; 0% DMSO, 100% Δ7-dafachronic acid; activation, % at 6.8 µM; actives 1.4% (n = 370,000); AID 652067, 2013;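 active = activation above the mean of all tested compounds plus 3 SD, cut at about 5.5% in these data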
DAX1 conf: DAX1 (NR0B1) inhibitors relieving SF-1 repression, confirmation, cell-based, luminescence, HEK293T, full-length DAX-1, SF-1 activated StAR promoter; inhibition, % at 6.8 µM; shares compounds with DAX1 inh-2; actives 87% (n = 2,400); HEK293T StAR-promoter luciferase reporter, SF-1/DAX-1 repression;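 active = inhibition above the average of every tested compound plus 3 SD, cut at about 3.8% in these data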
Target sequence (P51843 whole entry, looked up): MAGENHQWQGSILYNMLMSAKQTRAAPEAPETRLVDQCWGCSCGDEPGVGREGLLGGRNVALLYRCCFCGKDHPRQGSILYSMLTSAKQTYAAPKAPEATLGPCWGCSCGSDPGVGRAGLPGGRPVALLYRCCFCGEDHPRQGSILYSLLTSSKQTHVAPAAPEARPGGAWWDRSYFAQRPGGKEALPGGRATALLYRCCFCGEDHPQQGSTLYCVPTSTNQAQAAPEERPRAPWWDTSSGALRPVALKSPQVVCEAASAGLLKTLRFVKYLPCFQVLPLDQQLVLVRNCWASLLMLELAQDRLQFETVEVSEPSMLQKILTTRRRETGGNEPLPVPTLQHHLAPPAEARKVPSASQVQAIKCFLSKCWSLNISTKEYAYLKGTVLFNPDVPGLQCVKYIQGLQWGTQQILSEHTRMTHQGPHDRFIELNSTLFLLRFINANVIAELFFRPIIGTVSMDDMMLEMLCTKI
SF1 AF2mut Luc: StAR reporter signal changes without DAX1, counter-screen for DAX1 inhibitor project, cell-based, luminescence, AF-2 mutant SF-1, transactivation; shares compounds with DAX1 inh-2; HEK293 StAR-luciferase, SF-1 AF2 mutant; inhibition, % at 6.8 µM; actives 78% (n = 2,400);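 active = inhibition above the mean of all tested compounds plus 3 SD, cut at about 3% in these data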
Large screens that a line does not name were inactive (follow-up assays come after a bar, where shown).

COc1cc2ccccc2cc1C(=O)N1CCN(c2ccccn2)CC1	none
Nc1[nH]n(-c2ccccc2)c(=O)c1N=Nc1ccc(F)cc1	none (no result: DAX1 inh-1, PolyA inh)
CCCCN1CCS(=O)(=O)N(Cc2cn(Cc3ccc(C)cc3)nn2)C(C(=O)OC)C1 (stereo not given)	none (no result: DAX1 inh-1, PolyA inh)
C(=N\Nc1ccccn1)/c1ccc(N2CCOCC2)cc1	DAX1 inh-2 5.0, hgDAF12 agonist 10.8 | DAX1 conf 8.8 | SF1 AF2mut Luc 7.0
O=C(c1cc(-c2ccc(Cl)cc2Cl)on1)N1CCOCC1	DAX1 inh-2 6.1 | DAX1 conf 7.9 | SF1 AF2mut Luc inactive
CCc1nnc(NC(=O)c2ccc(OC)cc2OC)s1	DAX1 inh-2 6.8, hgDAF12 agonist 12, hcDAF12 agonist 6.1 | DAX1 conf 13 | SF1 AF2mut Luc 5.7
Cc1ccc(NC(=S)NNC(=O)Nc2ccccc2)cc1	ssDAF12 agonist 1.4, DAX1 inh-2 5.7, hgDAF12 agonist 11.6 | DAX1 conf 5.6 | SF1 AF2mut Luc inactive
COc1ccc(Cc2c(-c3cccc(Br)c3)nc3ccc(Br)cn23)c(C)c1	DAX1 inh-2 5.1 (no result: DAX1 inh-1, PolyA inh) | DAX1 conf inactive | SF1 AF2mut Luc 3.5
COc1ccc(Cc2c(-c3ccc(C)cc3)nc3ccc(Cl)cn23)c(C)c1	DAX1 inh-2 5.7, hgDAF12 agonist 13.0 (no result: DAX1 inh-1, PolyA inh) | DAX1 conf 6.5 | SF1 AF2mut Luc 4.9
CC[C@H](CCC(=O)N(c1ccccc1)c1ccccc1)C1CC1	none (no result: DAX1 inh-1, PolyA inh)
COc1cccc(-c2nnc(SCC(=O)N3CCOCC3)o2)c1	none (no result: PolyA inh)
CCC(O)C1CCN(C(=O)c2cc(COc3ccc4ncccc4c3)on2)CC1 (stereo not given)	none (no result: DAX1 inh-1)
CN(Cc1ccco1)C(=O)CN1C(=O)C2(OCCCO2)c2ccccc21	none (no result: DAX1 inh-1, PolyA inh)
COc1ccc(C(=O)N=c2sc3c(C)ccc(OC)c3n2C)cc1	DAX1 inh-2 4.8, hgDAF12 agonist 12.9 | DAX1 conf inactive | SF1 AF2mut Luc inactive
CCOC(=O)N1CCC(NC(=O)c2ccc3c(c2)N=C(C)c2c(C)ccc(C)c2S3)CC1	DAX1 inh-2 9.0 | DAX1 conf 14.8 | SF1 AF2mut Luc inactive
OCCN=c1cc(-c2ccccc2)oc2ccc(Cl)cc12	none (no result: ssDAF12 agonist, DAX1 inh-2, hgDAF12 agonist, hcDAF12 agonist)
CC1Sc2ccc(C(=O)OCc3ccccc3Cl)cc2NC1=O (stereo not given)	DAX1 inh-2 6.1 | DAX1 conf 7.3 | SF1 AF2mut Luc 5.9
Cc1ccccc1C(=O)Nc1nnc(SCC(=O)NC2CC2)s1	DAX1 inh-2 7.4 | DAX1 conf 6.1 | SF1 AF2mut Luc 3.6
CC(=O)Nc1ccc(NC(=S)NC(=O)C2CCCC2)cc1	DAX1 inh-2 4.9 | DAX1 conf inactive | SF1 AF2mut Luc inactive
